# Assay results published in ChEMBL document CHEMBL1157539, “Thousands of chemical starting points for antimalarial lead identification” (Nature, 2010).
# Tested on: Plasmodium falciparum
# Test: GSK_TCMDC: Inhibition of Plasmodium falciparum 3D7 in whole red blood cells, using parasite LDH activity as an index of growth. Test compounds present at 2uM
# Assay type: functional
row,Compound,Inhibition [%]
1,CCN(CC)CCCC(C)Nc1c(-c2ccc(OC)cc2)cnc2ccccc12 (stereo not given),93
2,COc1ccc(CNC(=O)NC2CCN(c3ccnc(Nc4ccc(F)cc4)n3)C2)cc1 (stereo not given),91
3,COc1cc(F)c2ncc(Cl)c(CCN3CCC(NCc4cc5c(cn4)OCCO5)CC3)c2c1.Cl,89
4,S=C(NCCCCCN1CCC(c2c[nH]c3ccccc23)CC1)Nc1cccc(I)c1,99
5,CN1CCN(c2ccc(-c3cccc(NC(=O)c4cccc(Cl)c4)c3)nn2)CC1,94
6,COc1ccc2nc(/N=C3\NC(c4ccccn4)(c4ccccn4)C(=O)N3C)[nH]c2c1,99
7,Cn1c(N)c(C(=O)CSc2ncc(-c3ccc(F)cc3)n2Cc2ccccc2)c(=O)n(C)c1=O,88
8,CN1CCC(NCc2ccc(-c3ccc(S(=O)(=O)NCc4ccccc4)c(F)c3)cc2)CC1.O=C(O)C(F)(F)F,99
9,Cc1nc2ccccc2c(O)c1-c1ccc(Cl)cc1,93
10,O=c1cc(NCCCNCc2cc(F)cc(C(F)(F)F)c2)[nH]c2ccccc12,92
11,COc1cc2nc(N3CCN(c4cc(C)ccc4C)CC3)nc(N)c2cc1OC.Cl,98
12,O=C(Nc1ccc(-c2ccccc2)cc1)Nc1cccc(Cn2ncc(N3CCNCC3)c(Cl)c2=O)c1.O=C(O)C(F)(F)F,100
13,O=C(NCCCCN1CCC(c2ccc([N+](=O)[O-])cc2)CC1)c1ccc(NC(=O)c2ccc(Cl)cc2)cc1,100
14,Cc1cc(=O)oc2c1ccc1oc(C(O)c3ccc(Cl)cc3)c(C)c12 (stereo not given),95
15,COc1ccc(-c2nc(NC(=O)Cc3coc4cc(OC)ccc34)sc2C)cc1,100
16,Cl.O=c1cc(NCCCNCc2ccc(Cl)c(Cl)c2)[nH]c2ccc(Oc3ccccc3)cc12,92
17,N=C(Nc1cccc(Cc2ccccc2)n1)Nc1ncccn1,90
18,O=C(Nc1cccc(-c2ccc(CN3CCCC3)cc2)c1)c1ccc(F)cc1.O=C(O)C(F)(F)F,92
19,CCCCCCCNC(=O)NCC1CCCN(CCCCCNC(=O)/C=C/c2ccc(Cl)c(Cl)c2)C1 (stereo not given),86
20,N#Cc1cccc(NC(=O)Nc2cccc(-c3ccc(-c4nc5cc(C(F)(F)F)ccc5[nH]4)cc3)c2)c1,100

row,Compound,Inhibition [%]
1,CCN(CCCN1CCCCC1)c1cc(C)nc(Nc2ccc(C)cc2Br)n1.O=C(O)C(F)(F)F,95
2,COc1cc(C)nc2ccc(NC(=O)Nc3ccc4nc(C)cc(OC)c4c3)cc12,100
3,Br.CCCc1cccc(OC)c1OCCCON1C(N)=NC(N)=NC1(C)C,94
4,O=S(=O)(c1cc(Cl)ccc1Cl)N1CCCCC(c2ccc(C(F)(F)F)cc2)=N1,87
5,Fc1ccc2[nH]c(-c3ccc(-c4ccc(CN5CCC(CCN6CCCCC6)CC5)cc4)cc3)nc2c1.O=C(O)C(F)(F)F,100
6,O=C(c1cccc(-c2ccc(-c3nc4cc(C(F)(F)F)ccc4[nH]3)cc2)c1)N1CCCCC1CN1CCC(O)C1 (stereo not given),92
7,Cl.N=C(NCCc1ccccc1Cl)c1ccc2ccccc2c1,88
8,COc1ccc(N2CCN(CCCCNC(=O)c3ccc(NC(=O)c4ccc(Cl)cc4)cc3)CC2)c(OC)c1.Cl,97
9,COc1ccc2ncc(C#N)c(CCN3CCC(NCc4ccc5c(n4)NC(=O)CS5)CC3)c2n1.Cl,89
10,CN(C(=O)C1(c2ccc(Cl)cc2)CC1)C1CCN(CCCCCNC(=O)/C=C/c2ccc(Cl)c(Cl)c2)CC1,88
11,COc1ccc(CN2CCCC(OC(c3ccc(F)cc3)c3ccc(F)cc3)C2)c(O)c1 (stereo not given),100
12,CCC(C)(C)c1ccc(OCCCC(=O)Nc2ccc(Cl)c([N+](=O)[O-])c2)c(C(C)(C)CC)c1,92
13,Nc1nc2c(ncn2OC[C@H](CO)OCP(=O)(O)O)c(=O)[nH]1,94
14,C[C@H](Cc1ccc(CCc2ccc(C[C@@H](C)NC[C@H](O)c3cccc(Cl)c3)cc2)cc1)NC[C@H](O)c1cccc(Cl)c1.Cl,95
15,COC(=O)CCCCOc1cc(Cc2cnc(N)nc2N)cc(OC)c1OC,97
16,Cc1c(Cl)cccc1S(=O)(=O)Nc1ccc(CCN2CCC(N)CC2)cc1.Cl,90
17,Cc1c(C)n(C2CCCCC2)c2ncnc(OC3CCN(CC(=O)NC4CC4)CC3)c12,94
18,CC(C)NCc1ccc(-c2ccc(NC(=O)c3cccc(Cl)c3)cc2)cc1.O=C(O)C(F)(F)F,100
19,O=C(Nc1cccc(-c2cccc(-c3nc4ccccc4[nH]3)c2)c1)Nc1ccc(F)c(F)c1F,98
20,Cc1cc(NC(=O)Nc2ccc(N(C)C)cc2)c2cc(Cl)ccc2n1.Cl,100

# Tested on: Plasmodium falciparum
# Test: GSK_TCMDC: Inhibition of Plasmodium falciparum Dd2 in whole red blood cells, using parasite LDH activity as an index of growth. Test compounds present at 2uM
# Assay type: functional
row,Compound,Inhibition [%]
1,CCN(CC)CCCC(C)Nc1c(-c2ccc(OC)cc2)cnc2ccccc12 (stereo not given),38
2,COc1ccc(CNC(=O)NC2CCN(c3ccnc(Nc4ccc(F)cc4)n3)C2)cc1 (stereo not given),78
3,COc1cc(F)c2ncc(Cl)c(CCN3CCC(NCc4cc5c(cn4)OCCO5)CC3)c2c1.Cl,57
4,S=C(NCCCCCN1CCC(c2c[nH]c3ccccc23)CC1)Nc1cccc(I)c1,14
5,CN1CCN(c2ccc(-c3cccc(NC(=O)c4cccc(Cl)c4)c3)nn2)CC1,37
6,COc1ccc2nc(/N=C3\NC(c4ccccn4)(c4ccccn4)C(=O)N3C)[nH]c2c1,98
7,Cn1c(N)c(C(=O)CSc2ncc(-c3ccc(F)cc3)n2Cc2ccccc2)c(=O)n(C)c1=O,66
8,CN1CCC(NCc2ccc(-c3ccc(S(=O)(=O)NCc4ccccc4)c(F)c3)cc2)CC1.O=C(O)C(F)(F)F,89
9,Cc1nc2ccccc2c(O)c1-c1ccc(Cl)cc1,91
10,O=c1cc(NCCCNCc2cc(F)cc(C(F)(F)F)c2)[nH]c2ccccc12,15
11,COc1cc2nc(N3CCN(c4cc(C)ccc4C)CC3)nc(N)c2cc1OC.Cl,12
12,O=C(Nc1ccc(-c2ccccc2)cc1)Nc1cccc(Cn2ncc(N3CCNCC3)c(Cl)c2=O)c1.O=C(O)C(F)(F)F,59
13,O=C(NCCCCN1CCC(c2ccc([N+](=O)[O-])cc2)CC1)c1ccc(NC(=O)c2ccc(Cl)cc2)cc1,55
14,Cc1cc(=O)oc2c1ccc1oc(C(O)c3ccc(Cl)cc3)c(C)c12 (stereo not given),96
15,COc1ccc(-c2nc(NC(=O)Cc3coc4cc(OC)ccc34)sc2C)cc1,77
16,Cl.O=c1cc(NCCCNCc2ccc(Cl)c(Cl)c2)[nH]c2ccc(Oc3ccccc3)cc12,29
17,N=C(Nc1cccc(Cc2ccccc2)n1)Nc1ncccn1,34
18,O=C(Nc1cccc(-c2ccc(CN3CCCC3)cc2)c1)c1ccc(F)cc1.O=C(O)C(F)(F)F,9
19,CCCCCCCNC(=O)NCC1CCCN(CCCCCNC(=O)/C=C/c2ccc(Cl)c(Cl)c2)C1 (stereo not given),7
20,N#Cc1cccc(NC(=O)Nc2cccc(-c3ccc(-c4nc5cc(C(F)(F)F)ccc5[nH]4)cc3)c2)c1,99

row,Compound,Inhibition [%]
1,CCN(CCCN1CCCCC1)c1cc(C)nc(Nc2ccc(C)cc2Br)n1.O=C(O)C(F)(F)F,27
2,COc1cc(C)nc2ccc(NC(=O)Nc3ccc4nc(C)cc(OC)c4c3)cc12,83
3,Br.CCCc1cccc(OC)c1OCCCON1C(N)=NC(N)=NC1(C)C,97
4,O=S(=O)(c1cc(Cl)ccc1Cl)N1CCCCC(c2ccc(C(F)(F)F)cc2)=N1,68
5,Fc1ccc2[nH]c(-c3ccc(-c4ccc(CN5CCC(CCN6CCCCC6)CC5)cc4)cc3)nc2c1.O=C(O)C(F)(F)F,100
6,O=C(c1cccc(-c2ccc(-c3nc4cc(C(F)(F)F)ccc4[nH]3)cc2)c1)N1CCCCC1CN1CCC(O)C1 (stereo not given),100
7,Cl.N=C(NCCc1ccccc1Cl)c1ccc2ccccc2c1,11
8,COc1ccc(N2CCN(CCCCNC(=O)c3ccc(NC(=O)c4ccc(Cl)cc4)cc3)CC2)c(OC)c1.Cl,22
9,COc1ccc2ncc(C#N)c(CCN3CCC(NCc4ccc5c(n4)NC(=O)CS5)CC3)c2n1.Cl,17
10,CN(C(=O)C1(c2ccc(Cl)cc2)CC1)C1CCN(CCCCCNC(=O)/C=C/c2ccc(Cl)c(Cl)c2)CC1,0
11,COc1ccc(CN2CCCC(OC(c3ccc(F)cc3)c3ccc(F)cc3)C2)c(O)c1 (stereo not given),99
12,CCC(C)(C)c1ccc(OCCCC(=O)Nc2ccc(Cl)c([N+](=O)[O-])c2)c(C(C)(C)CC)c1,88
13,Nc1nc2c(ncn2OC[C@H](CO)OCP(=O)(O)O)c(=O)[nH]1,61
14,C[C@H](Cc1ccc(CCc2ccc(C[C@@H](C)NC[C@H](O)c3cccc(Cl)c3)cc2)cc1)NC[C@H](O)c1cccc(Cl)c1.Cl,92
15,COC(=O)CCCCOc1cc(Cc2cnc(N)nc2N)cc(OC)c1OC,0
16,Cc1c(Cl)cccc1S(=O)(=O)Nc1ccc(CCN2CCC(N)CC2)cc1.Cl,4
17,Cc1c(C)n(C2CCCCC2)c2ncnc(OC3CCN(CC(=O)NC4CC4)CC3)c12,72
18,CC(C)NCc1ccc(-c2ccc(NC(=O)c3cccc(Cl)c3)cc2)cc1.O=C(O)C(F)(F)F,14
19,O=C(Nc1cccc(-c2cccc(-c3nc4ccccc4[nH]3)c2)c1)Nc1ccc(F)c(F)c1F,95
20,Cc1cc(NC(=O)Nc2ccc(N(C)C)cc2)c2cc(Cl)ccc2n1.Cl,50
